The values that follow come from ChEMBL document CHEMBL3433997, “St. Jude Leishmania screening dataset” (2016).

As a reminder, the inhibition is the relative decrease from the control value, in per cent.

What all share (type): functional
For assay [1], the target named is Solute carrier family 2, facilitated glucose transporter member 1 (Homo sapiens) (UniProt P11166). As to the kind of experiment: ST_JUDE_LEISH: Cytotoxicity at 2uM final concentration against transgenic Leishmania Mexicana promastigotes LmGLUT1 that are glucose transport deficient and complemented with the human glucose transporter GLUT1. Activity is measured by DNA content using SYBR green in vitro.
Chain of Solute carrier family 2, facilitated glucose transporter member 1 (Homo sapiens) (P11166 whole entry): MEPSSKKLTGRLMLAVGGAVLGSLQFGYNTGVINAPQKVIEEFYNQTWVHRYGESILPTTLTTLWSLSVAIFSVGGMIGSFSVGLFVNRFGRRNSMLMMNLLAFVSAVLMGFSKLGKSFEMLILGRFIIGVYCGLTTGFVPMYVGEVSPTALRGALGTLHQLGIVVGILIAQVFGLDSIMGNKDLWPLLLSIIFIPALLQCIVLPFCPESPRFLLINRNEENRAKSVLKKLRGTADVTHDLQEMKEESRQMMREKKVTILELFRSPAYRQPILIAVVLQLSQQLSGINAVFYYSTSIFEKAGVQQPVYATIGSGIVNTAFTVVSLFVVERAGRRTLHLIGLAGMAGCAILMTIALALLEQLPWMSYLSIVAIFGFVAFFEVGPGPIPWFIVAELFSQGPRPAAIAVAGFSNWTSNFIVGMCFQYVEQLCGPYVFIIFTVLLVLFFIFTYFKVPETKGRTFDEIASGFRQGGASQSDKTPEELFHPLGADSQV

Assay [2] deals with Hexose transporter 1 (Plasmodium falciparum) (UniProt O97467). Put plainly: ST_JUDE_LEISH: Cytotoxicity at 2uM final concentration against transgenic Leishmania Mexicana promastigotes LmPfHT that are glucose transport deficient and complemented with the Plasmodium falciparum hexose transporter. Activity is measured by DNA content using SYBR green in vitro.
Assay [3] addresses Glucose transporter (Leishmania mexicana) (UniProt O61059). Put plainly: ST_JUDE_LEISH: Cytotoxicity at 2uM final concentration against transgenic Leishmania Mexicana promastigotes LmGT2 that are glucose transport deficient and complemented with the L. Mexicana glucose transporter 2. Activity is measured by DNA content using SYBR green in vitro.

For `O=C(Nc1ccc(-c2ccc(-c3nc4ccccc4[nH]3)s2)cc1)Nc1ccc(Cl)c(Cl)c1`, the inhibition in assay [1] amounted to 9.56%; in assay [2], 8.71%; in assay [3], 11.2%.

For `CC(C)Oc1cc2c(cc1NS(=O)(=O)c1ccc(-c3ccc(Cl)cc3)cc1)CCN(C)CC2`, the values for the inhibition in assay [1], in assay [2] and in assay [3] were 2.55%, 7.31% and 4.31%, respectively.

Turning to `N#Cc1cccc(Nc2nccc(NCC(O)c3ccc(C(F)(F)F)cc3)n2)c1` (stereo not drawn), the inhibition stood at 3.05% in assay [1], 3.09% in assay [2] and 0.03% in assay [3].

`O=C(NCCN1CCCC1)c1ccc(-c2ccc(-c3nc4ccccc4[nH]3)s2)cc1`: the results for the inhibition in assay [1], in assay [2] and in assay [3] were 0.96%, -1.55% and 0.42%, respectively.

`Cc1ccccc1OCCCc1c(C)nc(N)nc1N`: the inhibition was found to be 3.68% in assay [1], 9.06% in assay [2] and 0.82% in assay [3].

In the case of `CC(C)Oc1cc2c(cc1NS(=O)(=O)c1ccc(-c3ccc(Cl)cc3)cc1F)CCN(C)CC2`, the inhibition was 1.27% in assay [1], 0.75% in assay [2] and -0.15% in assay [3].

`C=C(F)c1sc(CNCCCNc2nc3ccccc3[nH]2)c(C)c1Br`: the figures for the inhibition in assay [1], in assay [2] and in assay [3] were 57.5%, 73.8% and 68.7%, respectively.

Turning to `CCN(CCN(C)C)Cc1ccc(-c2ccc(NS(=O)(=O)c3cccc(Cl)c3)cc2)cc1`, the inhibition in assay [1] is 7.37%; in assay [2], 0.64%; in assay [3] it was -1.5%.

For `Cc1ccc(C(=O)Nc2cccc(-c3ccc(N4CCN(C)CC4)nn3)c2)cc1[N+](=O)[O-]`, the inhibition in assay [1] was 1.32%; in assay [2], -0.23%; in assay [3], -1.16%.

With `CC(C)N(Cc1ccc(-c2ccc(C(F)(F)F)cc2)cc1)C(=O)Cn1c(SCc2cccc(F)c2F)cc(=O)c2cc(CN3CCCCC3)ccc21`, the inhibition in assay [1] stood at 2.18%; in assay [2] it was 1.78%; in assay [3] it was 3.27%.

As for `COc1ccc(Oc2ccccc2CNCC2CCN(CC3CCCCC3)CC2)cc1`, the inhibition was 6.31% in assay [1], -1.98% in assay [2] and 2.13% in assay [3].

With `CCCc1cc(NCc2ccncc2)nc(Nc2ccc(F)cc2)n1`, the inhibition in assay [1] came to 13.4%; in assay [2], 8.66%; in assay [3], 2.99%.

Consider `Cc1nc(Cl)c2c(-c3ccccc3)csc2n1`, for which the inhibition in assay [1] is 0.55%; in assay [2] it was -0.74%; in assay [3], -0.21%.

Consider `COc1ccc(C2CC(=O)C3=C(C2)NC(C)=C(C(=O)OC(C)C)C3c2ccc(O)cc2)cc1OC` (stereo not drawn), for which the inhibition in assay [1] was 8.55%; in assay [2], 8.07%; in assay [3] it was 5.45%.

Turning to `CCCc1cc(Cc2cnc(N)nc2N)cc(OCCCCCC(=O)O)c1OC`, the values for the inhibition in assay [1], in assay [2] and in assay [3] were 1.55%, 0.18% and 0.67%, respectively.

With `O=C(CCCc1ccccc1)Nc1cccc(N2CCC(N3CCN(c4ccccc4O)CC3)CC2)c1`, the results for the inhibition in assay [1], in assay [2] and in assay [3] were 11.8%, 7.32% and 7.72%, respectively.

Take `Cc1ccc2c(-c3ccc([N+](=O)[O-])o3)cc(C)nc2c1`: the inhibition came to 54.3% in assay [1], 46.4% in assay [2] and 7.05% in assay [3].

With `CCCCCCCCn1c2c(c(=N)c3c1CCC3)CCC2`, the inhibition in assay [1] was 87.3%; in assay [2], 91.5%; in assay [3], 89.9%.

With `O=C(Nc1ccc(-c2cccc(-c3nc4cc(F)ccc4[nH]3)c2)cc1)Nc1ccsc1`, the inhibition in assay [1] is 5.02%; in assay [2], 6.71%; in assay [3], 0.78%.

For the compound `Nc1nc(N)c2c(ccc3c2cnn3S(=O)(=O)N2CCCC2)n1`, the values for the inhibition in assay [1], in assay [2] and in assay [3] were -1.43%, 0.03% and -2.01%, respectively.

Take `O=C(/C=C/c1ccc(Cl)c(Cl)c1)NCCCCCN1CC[C@H](NC(=O)Nc2ccc(Oc3ccccc3)cc2)C1`: the inhibition in assay [1] is -0.32%; in assay [2], -1.24%; in assay [3] it was 1.17%.

Turning to `Cc1cc(F)ccc1-c1nc(Nc2ccncc2)c2ccn(C)c2n1`, the figures for the inhibition in assay [1], in assay [2] and in assay [3] were 1.12%, 2.6% and 0.38%, respectively.

On to `Cc1cccc2nc(-c3ccc(-c4ccc(CN5CCCC5CN)cc4)cc3)[nH]c12` (stereo not drawn), for which the inhibition in assay [1] is 6.95%; in assay [2], 6.96%; in assay [3], 4.26%.

As to `COCCN1CCC(CN(C)CC(C)(C)c2nc(-c3ccc(Cl)c(O)c3)c(-c3ccncc3)[nH]2)CC1`, the inhibition in assay [1] was found to be 2.73%; in assay [2], 5.16%; in assay [3], 0.55%.

For `COc1ccc2ncc(Cl)c(CCN3CCC(NCc4ccc5c(n4)NC(=O)CS5)CC3)c2c1`, the inhibition in assay [1] turned out to be 7.16%; in assay [2] it was 11%; in assay [3], 2.97%.

Consider `COc1cccc(NC(=O)[C@H](C)n2c(=O)[nH]c3ccccc3c2=O)c1`, for which the inhibition in assay [1] was found to be 10.9%; in assay [2] it was 14.1%; in assay [3] it was 7.45%.

Consider `CCCCCN1CCC(NS(=O)(=O)c2cccc(C(=O)Nc3cccc(C(F)(F)F)c3)c2)C1` (stereo not drawn), for which the inhibition worked out at 1.68% in assay [1], 1.1% in assay [2] and 4.07% in assay [3].

Turning to `CCc1cn(CCCOC)c2ccc(C(=O)N[C@@H](Cc3ccccc3)[C@H](O)CNCc3cccc(C(F)(F)F)c3)cc12`, the inhibition came out at 3.43% in assay [1], 2.52% in assay [2] and 2.24% in assay [3].

On to `N=C(N)NN=CC(=O)Nc1ccc(Cl)c(Cl)c1`, for which the inhibition in assay [1] is 0.13%; in assay [2], -1.4%; in assay [3] it was -1.96%.

For `CC(=O)Nc1ccc(CN(Cc2ccc(F)cc2)Cc2ccc3c(c2)OCO3)cc1`, the figures for the inhibition in assay [1], in assay [2] and in assay [3] were 2.71%, 1.82% and 3.2%, respectively.

As for `COc1ccc(-c2ccc(S(=O)(=O)Nc3cc4c(cc3OC(C)C)CCNCC4)cc2)cc1`, the inhibition in assay [1] is -2.14%; in assay [2], -1.7%; in assay [3] it was -2.37%.

Consider `Cc1cc(N)c2cc(NC(=O)c3cccc(C(=O)Nc4ccc5nc(C)cc(N)c5c4)c3)ccc2n1`, for which the values for the inhibition in assay [1], in assay [2] and in assay [3] were -0.38%, 2.01% and -2.06%, respectively.

Regarding `O=C(Nc1ccc(N2CCCN(Cc3cccc(F)c3)CC2)cc1)c1ccccc1`, the inhibition in assay [1] was 0.26%; in assay [2], -0.73%; in assay [3] it was -0.78%.

As to `O=C(Nc1ccc(-c2nc3ccccc3[nH]2)cc1)C1CCCN(C2CCC2)C1` (stereo not drawn), the inhibition worked out at 19.8% in assay [1], 14.7% in assay [2] and 8.04% in assay [3].

As to `COc1ccc(OC)c(NC(=O)C2c3ccccc3C(=O)N(CC(C)C)C2c2cccs2)c1` (stereo not drawn), the inhibition was -1.99% in assay [1], -2.35% in assay [2] and -0.44% in assay [3].

Consider `O=C(NC1CCN(c2ccc(F)cc2[N+](=O)[O-])CC1)c1cccs1`, for which the inhibition came out at 4.31% in assay [1], 3.82% in assay [2] and 2.71% in assay [3].
